Results as given in PubChem BioAssay AID485317 (Broad Institute, 2010).
The campaign covered roughly 290,000 compounds. About 11,000 (3.8%) were called active.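 The calls were made as follows: active = mean replicate inhibition above about 79%, with every replicate also reaching it (limit read from the data); inconclusive = only one of the two criteria met; inactive = mean below limit and not every replicate reaching it.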 For the sample, actives were picked, then their nearest neighbours and some compounds at random.

These molecules were tested against FAD-linked sulfhydryl oxidase ALR (Homo sapiens) (UniProt P55789) (assay: inhibitors of human ALR sulfhydryl oxidase, primary screen, biochemical, H2O2 detection, HRP-luminol luminescence, single point (AID 485317)). Details: purified ALR, DTT oxidation, active compounds read high, concentration not given here.
Sequence of FAD-linked sulfhydryl oxidase ALR (Homo sapiens) (P55789 whole entry, looked up): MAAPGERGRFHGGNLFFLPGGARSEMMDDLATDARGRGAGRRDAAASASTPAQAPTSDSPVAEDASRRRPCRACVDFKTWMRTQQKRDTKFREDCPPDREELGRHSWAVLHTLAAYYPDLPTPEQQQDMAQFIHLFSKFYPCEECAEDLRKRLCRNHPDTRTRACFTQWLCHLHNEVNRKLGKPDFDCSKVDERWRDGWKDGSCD

inhibition, inactive:
CC(=O)Nc1cccc(C(=O)OCC(=O)c2ccc3c(c2)OCO3)c1 -2.29%
CC1(c2ccccc2)NC(=O)N(CC(=O)Nc2cc(Cl)ccc2N2CCOCC2)C1=O (stereo unspecified) 13.2%
COc1ccc(C2=NN(C(=O)CSc3nnnn3C)C(c3ccco3)C2)cc1 (stereo unspecified) 3.36%
CNC[C@H]1Oc2c(NC(=O)C3CCCCC3)cccc2C(=O)N([C@H](C)CO)C[C@@H]1C -1.07%
C=CCC[C@H](Cc1ccc(F)cc1)C(=O)OC[C@H](C)NC(=O)[C@H](CC=C)CC(=O)N(CCO)Cc1ccccc1 2.24%
Cc1cccc(OCC(=O)OCC(=O)Nc2ccc(Cl)cn2)c1 0.248%
O=C(N/N=C/c1c[nH]c2ccccc12)c1ccccc1O 41.8%
CCOc1ccc(C(=O)CCC(=O)Nc2ccncc2)cc1 2.23%
O=C(NCc1ccccc1CN1CCCC1)c1cccc(S(=O)(=O)Nc2ccc(F)cc2)c1 -1.54%
Cc1ccsc1C(=O)OCC(=O)NCCc1ccccc1 -5.18%
COC(=O)[C@]1(C)CCC[C@@]2(C)C3CC[C@]4(OC(C)=O)C[C@@]3(CCC21)CC4=NO (stereo partly specified) -3.27%
Cc1ccc(-c2nc(C)sc2CC(=O)OCC(=O)Nc2c(F)cccc2F)cc1 -7.76%
O=S(=O)(Nc1ncnc2sccc12)c1cccc(F)c1 8.21%
N=c1c2c3c(sc2ncn1N)CCCC3 -10.4%
Cc1ccc(N2C(=O)SC(N(CC(=O)O)c3ccc(C)cc3)C2=O)cc1 (stereo unspecified) 0.583%
C[C@@H]1CN([C@@H](C)CO)C(=O)c2cccc(NS(=O)(=O)c3ccc(F)cc3)c2O[C@H]1CN(C)C(=O)NC1CCCCC1 -2.04%
CCc1ccc(C(=O)NC(=S)Nc2ccccc2N2CCOCC2)cc1 -1.76%
COc1ccccc1N(CCOc1ccccc1)S(=O)(=O)c1ccccc1 -0.946%
O=C(CC(n1cncn1)C(Cl)(Cl)Cl)c1ccc([N+](=O)[O-])cc1 (stereo unspecified) 9.46%
O=S(=O)(c1ccc(Cl)cc1)c1nc(-c2ccco2)oc1N1CCCCC1 5.77%
O=C(NCc1cccs1)c1ccc(CS(=O)Cc2ccccc2Cl)o1 (stereo unspecified) 21.5%
O=C(NC(=S)Nc1ccc(Br)cc1F)C1CCCCC1 -2.71%
Cc1cccc(-c2oc3ccc(-c4ccc5c(c4)OCO5)cc3c2C#Cc2cncn2C)c1 -9.37%
COc1ccccc1C(CNC(=O)c1cccc(NS(=O)(=O)c2ccc(Br)cc2)c1)N(C)C (stereo unspecified) -2.7%
Cc1cc(C)c(NC(=O)CSc2nc3ccncc3[nH]2)c(C)c1 0.095%
CCCn1c(C)cc(-c2csc(NC(=O)CCc3nc4ccccc4c(=O)[nH]3)n2)c1C -8.89%
Oc1ccccc1C1=NN(c2ccccc2)C(c2ccccc2)C1 (stereo unspecified) 47.4%
CCNC(=S)N1CCN(S(=O)(=O)c2ccc(Cl)s2)CC1 -2.01%
COc1ccc(NC(=O)CNc2cc(S(=O)(=O)N3CCOCC3)ccc2N2CCOCC2)c(OC)c1 1.23%
Cc1cc(C(=O)COC(=O)CNC(=O)c2ccc(F)cc2)c(C)n1Cc1ccco1 -2.4%
CC(C)CC1NC(=O)c2cc(Cl)ccc2-n2c1nc1ccccc1c2=O (stereo unspecified) -5.03%
COc1ccc(NC(=O)CSc2ccc(-c3ccco3)nn2)c(OC)c1 0.2%
COc1ccc(-c2sc3ccc(OC)cc3c2C#Cc2ccccn2)cc1 0.498%
NS(=O)(=O)c1ccc(NC(=O)COC(=O)c2c3c(nc4ccccc24)/C(=C\c2ccc4c(c2)OCO4)CCC3)cc1 -36%
Oc1ccc2ccccc2c1N=Nc1nccs1 -13.2%
CSCCC(NC(=O)COc1ccccc1)C(=O)OCCOc1ccc(F)cc1 (stereo unspecified) -0.0039%
COc1ccc(S(=O)(=O)Nc2cc(C)on2)cc1NC(C)=O -7.72%
COc1ccc(NC(=O)CSc2nnc(C3CC3)n2C)cc1S(=O)(=O)N1CCCCC1 -0.755%
COc1ccccc1N1CCN(C(=O)c2c(-c3c(Cl)cccc3Cl)noc2C)CC1 15.3%
Nc1nnnn1CC(=O)N/N=C/c1ccc(-c2cccc(Cl)c2)o1 -10.4%
COc1cc(/C=C/C(=O)OCC(=O)Nc2cccc(Oc3ccccc3)c2)ccc1O -5.43%
COc1ccc(C(=O)NCc2nnc(SCC(=O)Nc3cccc(OC)c3)o2)cc1 -14.1%
Cc1cc(=O)[nH]c(SCc2ccc(Cl)cc2)n1 -9.56%
O=C(Nc1cccc(F)c1)NC1CCCCCCC1 43.5%
CN1C(=O)c2ccc(NC(=O)c3c(F)c(F)c(F)c(F)c3F)cc2C1=O -3.79%
O=C(NNC(=O)c1cccc(S(=O)(=O)Nc2ccc(Cl)cc2)c1)c1ccc(=O)[nH]c1 -5.3%
CC1CCCN(Cc2nc3c(c(=O)n(C)c(=O)n3C)n2CC(=O)c2ccccc2)C1 (stereo unspecified) -8.6%
COc1ccc2nc3n(c(=O)c2c1)-c1cc(C)ccc1C(=O)NC3Cc1ccc(O)cc1 (stereo unspecified) -1.57%
Cc1cc(Br)ccc1NC(=O)CN(C)C(=O)CN1C(=O)NC2(CCCC2)C1=O -8.04%
CN(Cc1ccc(F)cc1)C(=O)CN1C(=O)c2ccccc2S1(=O)=O 1.6%
CCOc1ccc(CCNC(=O)COC(=O)C2CCN(c3ccc(C(F)(F)F)cn3)CC2)cc1OCC 0.148%
CC(C)(C)NCc1cc(Br)ccc1OC1CCCC1 -4.37%
CCCN(CC(=O)Nc1ccccc1C)C(=O)c1ccc2[nH]c3c(c2c1)CC(C)CC3 (stereo unspecified) -1.42%
COc1cccc(N(CC(=O)N2CCc3ccccc3C2)S(C)(=O)=O)c1 -14.9%
CCNC(=O)c1cccc(NC(=O)C2CC(=O)N(CCc3ccccc3)C2)c1 (stereo unspecified) -0.0795%
O=C(Nc1nsc(-c2ccccc2)n1)c1ccncc1 1.28%
Cc1cccc(N(CC(O)CN(C)C)S(=O)(=O)c2ccccc2)c1 (stereo unspecified) -4.54%
Cc1cccc(C(=O)NCCCN(C)CCCNC(=O)c2cccc(C)c2)c1 -2.47%
CCN1C(=O)[C@@H]2[C@@H](c3ccc(-c4ccccc4)cc3)N3CCCC[C@@]3(C(=O)OC)[C@@H]2C1=O -1.67%
CC1CCN(C(=O)/C(=C\c2ccccc2)NC(=O)c2ccccc2)CC1 8.11%
CCC1(C)NC(=O)N(CC(=O)N2CCN(c3cccc(Cl)c3)CC2)C1=O (stereo unspecified) 1.58%
Cn1c(N)c(C(=O)COC(=O)/C=C/c2cccc(C(F)(F)F)c2)c(=O)n(C)c1=O -1.31%
O=C1COc2ccc(C(=O)COC(=O)CCOc3ccccc3)cc2N1 -1.49%
[O-][n+]1ccc(OCc2ccccc2)cc1 -3.31%
Cc1ccc(NS(=O)(=O)c2ccc(C(C)C)cc2)cc1S(=O)(=O)N1CCOCC1 4.5%
CN(C)c1ccc(/C=N\S(=O)(=O)c2ccccc2)cc1 0.19%
COc1ccc(OCC(=O)Nc2ccc(N3CCC(C)CC3)cc2)cc1 1.79%
Cc1ccc(NC(=O)NC2CCCCC2)cc1S(=O)(=O)N1CCOCC1 74.4%
O=C1N[C@@H](Cc2ccccc2)C(=O)N2[C@H]1C[C@]1(Br)c3ccccc3N(S(=O)(=O)c3ccccc3)[C@H]21 -12.1%
Cn1c(CC(=O)NNC(=O)c2ccccc2F)nc2ccccc21 -4.08%
C=CCNC(=O)C1CC2c3ccccc3C1c1ccccc12 (stereo unspecified) -7.82%
Cc1cc(Nc2ccc(Cl)cc2)nc(N2CCOCC2)n1 -2.6%
COc1cc(Cl)c(C)cc1NC(=O)CSc1nnc(CN2CCCC2)o1 -7.65%
CC(=O)Nc1ccc(S(=O)(=O)Nc2nc(-c3ccc(C(C)(C)C)cc3)cs2)cc1 14.9%

inhibition, active:
Cc1ccc(CS(=O)(=O)c2ncc(Cl)c(C(=O)Nc3nnc(C)s3)n2)cc1 97.5%
COc1ncnc2c1N=C1CC(C)(C)CC(N)=C1S2 99%
Cc1cc(C)c(/C=C2\C(=O)Nc3ccccc32)[nH]1 98.9%
CCCCN1C(N)=NC[C@@H]1CC1CCCCC1 98.3%
CCc1ccc(NC(=O)CSc2nc3ccccc3c(=O)n2CCN2CCOCC2)cc1 98.6%
Cc1cc(C(=O)NC2CC(C)(C)Cc3c2cnn3-c2ccccc2)n[nH]1 (stereo unspecified) 92.1%
NS(=O)(=O)c1ccc(NC2=CC(c3ccc(F)cc3)N(c3ccc(S(N)(=O)=O)cc3)C2=O)cc1 (stereo unspecified) 97.6%
Fc1cccc(Cl)c1CSc1ccc(-c2ccco2)nn1 98.3%
COC(=O)c1ccc(CSc2ccc(S(=O)(=O)N3CCCCC3)cn2)cc1 98.5%
CCN(C(=O)COC(=O)/C=C/c1nc2ccccc2s1)C1CCS(=O)(=O)C1 (stereo unspecified) 94.6%
C=CCC(NCCCO)c1cccc(OC)c1OC (stereo unspecified) 99.7%
CC(=O)c1ccc(-c2nnc(CCC(=O)N(C)Cc3cnc4ccccn34)o2)s1 96.1%
O=C(CC(=O)Nc1ccc(Cl)c(Cl)c1)N/N=C/c1ccc(O)cc1 98.1%
CC1CCCCC1NC(=O)/C(C#N)=C/C=C/c1ccccc1[N+](=O)[O-] (stereo unspecified) 97.6%
CC1(C)OC(=O)C(=CSc2ccc(C(C)(C)C)cc2)C(=O)O1 97.7%
COc1ccc(-c2nc(CS(=O)CC(=O)NCc3cccnc3)c(C)o2)cc1OC (stereo unspecified) 99.2%
CC(=O)Nc1ccc(SC[C@H](Cc2ccccc2)N2CC[C@@H](C)CCC2=O)cc1 97.9%
